Results: PubChem BioAssay AID2284059 (EPA ToxCast)
Activity calls are given as the source filed them. How the source made its calls: active means hit-call score of the fitted dose curve at least 0.9, where 1 is the maximum; inactive means score below 0.9.

Target: CYP2E1, CYP2E1 (gene 1571) (UniProt P05181)
Assay: ERF_FR_ADME_hCYP2E1: Eurofins (ERF) CYP450-related Enzyme Activity (ADME) Assay for CYP2E1
Procedure: ERF_FR_ADME_hCYP2E1 is a biochemical, single-readout assay that uses extracted gene-proteins in a cell-free assay. Measurements were taken 0.16 hour after chemical dosing in a 96-well plate. See CYP2E1 inhibition (recombinant, EC substrate).ERF_FR_ADME_hCYP2E1 is an assay component calculated from the ERF_FR_ADME_hCYP2E1 assay. It is designed to measure enzyme activity using a type of enzyme reporter as detected by peak area response of 6-hydroxychlorzoxazone with HPLC-MS/MS technology.Data from the assay component ERF_FR_ADME_hCYP2E1 was analyzed at the assay endpoint, ERF_FR_ADME_hCYP2E1, in the positive analysis fitting direction relative to acetonitrile as the negative control and baseline of activity. Using a type of enzyme reporter, loss-of-signal activity can be used to understand changes in enzymatic activity as they relate to gene CYP2E1. To generalize the intended target to other relatable targets, this assay endpoint is annotated to the cyp intended target family, where the subfamily is steroidogenesis-related.
Assay is performed using 20 uM chlorzoxazone, cells are pre-incubated for 5 minutes, and then 10 minutes incubation with NADPH at 37C.

Chain of CYP2E1, CYP2E1 (gene 1571) (P05181 whole entry, looked up): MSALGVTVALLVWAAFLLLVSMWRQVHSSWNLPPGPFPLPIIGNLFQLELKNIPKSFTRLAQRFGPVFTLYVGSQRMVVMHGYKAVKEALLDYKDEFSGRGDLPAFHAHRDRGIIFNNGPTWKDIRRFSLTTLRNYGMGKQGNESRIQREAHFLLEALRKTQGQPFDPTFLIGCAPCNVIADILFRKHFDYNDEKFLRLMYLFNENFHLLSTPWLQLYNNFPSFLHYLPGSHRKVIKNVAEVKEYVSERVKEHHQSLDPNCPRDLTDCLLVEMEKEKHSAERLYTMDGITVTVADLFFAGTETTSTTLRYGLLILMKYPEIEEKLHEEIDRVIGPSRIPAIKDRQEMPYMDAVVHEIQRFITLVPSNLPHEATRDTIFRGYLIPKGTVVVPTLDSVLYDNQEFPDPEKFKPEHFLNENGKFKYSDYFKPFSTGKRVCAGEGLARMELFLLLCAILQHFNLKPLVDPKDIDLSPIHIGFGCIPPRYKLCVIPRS

| SMILES | AC50 |
| --- | --- |
| COc1cc(CCC(=O)CC(=O)CCc2ccc(O)c(OC)c2)ccc1O | 1.24 µM (active) |
| O=C(/C=C/c1ccc(O)cc1)CC(=O)/C=C/c1ccc(O)cc1 | 1.15 µM (active) |
| COc1cc(/C=C/C(=O)CC(=O)/C=C/c2ccc(O)c(OC)c2)ccc1O | 1.08 µM (active) |
